# Results reported in PubChem BioAssay (EPA / NIEHS).
# Where “and” joins values, the source holds several entries; their conditions need not be identical. Identical values can stand only once. Where a structure was tested more than once in an assay, its records may differ in their call. Calls of active or inactive are those of the source. Rule for the calls: active = hit-call score of the fitted dose curve at least 0.9, where 1 is the maximum; inactive = score below 0.9.
# Experiments:
# [1] = ATG_M_19_CIS: Attagene CIS-FACTORIAL HepG2 Assay for M19 Transcription Factor (Internal Marker) (AID 2282939); settings: HepG2 Attagene CIS-FACTORIAL M19 internal marker reporter; actives raise or lower the signal
# Method in brief: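 HepG2 cells transiently transfected with cis-regulated multiple reporter transcription units were dosed for 24 h; reporter mRNA was quantified by RT-PCR, 6-FAM primer-extension labelling, HpaI digestion and capillary electrophoresis, with bidirectional fitting against DMSO baseline.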
# [2] = target: Bile acid receptor (Homo sapiens) (UniProt Q96RI1); assay: ATG_IR1_CIS: Attagene CIS-FACTORIAL HepG2 Assay for human Nuclear Receptor Subfamily 1 Group H Member 4 (NR1H4), IR1 submotif (AID 2282946); settings: IR1 reporter transcription, actives raise or lower the signal
# Bile acid receptor (Homo sapiens), sequence (Q96RI1 whole entry, looked up): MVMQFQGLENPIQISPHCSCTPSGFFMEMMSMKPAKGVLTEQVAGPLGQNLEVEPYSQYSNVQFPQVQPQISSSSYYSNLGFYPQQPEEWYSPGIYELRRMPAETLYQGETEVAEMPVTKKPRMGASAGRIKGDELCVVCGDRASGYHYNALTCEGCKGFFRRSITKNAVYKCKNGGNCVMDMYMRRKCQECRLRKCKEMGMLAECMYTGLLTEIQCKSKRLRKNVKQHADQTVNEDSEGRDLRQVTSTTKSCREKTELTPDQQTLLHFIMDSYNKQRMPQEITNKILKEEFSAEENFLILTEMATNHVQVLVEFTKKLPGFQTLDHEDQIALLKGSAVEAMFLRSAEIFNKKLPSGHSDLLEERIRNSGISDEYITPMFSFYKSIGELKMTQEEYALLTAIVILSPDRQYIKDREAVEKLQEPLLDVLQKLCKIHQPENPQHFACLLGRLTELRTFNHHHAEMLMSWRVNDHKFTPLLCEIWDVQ
# Method in brief: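 HepG2 cells transiently transfected with multiple cis-promoter-driven reporter units to measure endogenous transcription factor activity; 24 h exposure. Reporter mRNA read by RT-PCR, FAM labelling, HpaI digestion and capillary electrophoresis. Bidirectional fit versus DMSO.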
# [3] = read-out: Urokinase-type plasminogen activator receptor (uPAR), PLAUR (gene 5329); assay: BSK_4H_uPAR: BioMAP Diversity Plus: 4H Assay for Urokinase-type plasminogen activator receptor (uPAR) Biomarker Activity (AID 2283030); settings: primary human endothelial cells (HUVEC); actives raise or lower the signal
# Method in brief: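 HUVEC, 24 h post-dose; uPAR by ELISA; bidirectional fit vs DMSO baseline.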
# [4] = read-out: Human Leukocyte Antigen - DR isotype (HLADR), HLA-DRA (gene 3122); assay: BSK_BE3C_HLADR: BioMAP Diversity Plus: BE3C Assay for Human Leukocyte Antigen - DR isotype (HLADR) Biomarker Activity (AID 2283032); settings: primary human bronchial epithelial cells; actives raise or lower the signal
# Method in brief: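 Human primary bronchial epithelial cells in the BE3C system were exposed to chemicals for 24 h, after which HLA-DR levels were quantified by ELISA. Activity was fitted bidirectionally, gain or loss of signal, against DMSO as negative control and baseline.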
# [5] = read-out: Interferon-gamma inducible Protein 10 (IP10), CXCL10 (gene 3627); assay: BSK_BE3C_IP10: BioMAP Diversity Plus: BE3C Assay for Interferon-gamma inducible Protein 10 (IP10) Biomarker Activity (AID 2283034); settings: primary human bronchial epithelial cells; actives raise or lower the signal
# Method in brief: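 Human primary bronchial epithelial cells were exposed to chemicals for 24 hours, after which IP-10 levels were measured by ELISA. Data were fitted bidirectionally against DMSO, which served as the negative control and activity baseline.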
# [6] = read-out: urokinase plasminogen activator (uPA), PLAU (gene 5328); assay: BSK_BE3C_uPA: BioMAP Diversity Plus: BE3C Assay for urokinase plasminogen activator (uPA) Biomarker Activity (AID 2283038); settings: primary human bronchial epithelial cells; actives raise or lower the signal;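 for outcome: uPA protein level quantified by ELISA in cell cultures; uPA read one day after compound addition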
# Method in brief: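 ELISA read-out of uPA in human lung primary bronchial epithelial cultures, 24 h post-dosing. Gain or loss of signal fitted bidirectionally relative to DMSO baseline; cytotoxicity checked in parallel cultures via SRB total protein stain.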
# [7] = read-out: Interleukin-6 (IL6), IL6 (gene 3569); assay: BSK_CASM3C_IL6: BioMAP Diversity Plus: CASM3C Assay for Interleukin-6 (IL6) Biomarker Activity for (AID 2283040); settings: primary human coronary artery smooth muscle cells; actives raise or lower the signal
# [8] = read-out: Monokine induced gamma interferon (MIG), CXCL9 (gene 4283); assay: BSK_CASM3C_MIG: BioMAP Diversity Plus: CASM3C Assay for Monokine induced gamma interferon (MIG) Biomarker Activity (AID 2283048); settings: primary human coronary artery smooth muscle cells; actives raise or lower the signal;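 note: MIG protein level measured by ELISA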
# [9] = read-out: serum amyloid A (SAA), SAA1 (gene 6288); assay: BSK_CASM3C_SAA: BioMAP Diversity Plus: CASM3C Assay for serum amyloid A (SAA) Biomarker Activity (AID 2283049); settings: primary human coronary artery smooth muscle cells; actives raise or lower the signal;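 note: SAA protein level quantified by ELISA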
# [10] = read-out: Urokinase-type plasminogen activator receptor (uPAR), PLAUR (gene 5329); assay: BSK_CASM3C_uPAR: BioMAP Diversity Plus: CASM3C Assay for Urokinase-type plasminogen activator receptor (uPAR) Biomarker Activity (AID 2283054); settings: primary human coronary artery smooth muscle cells; actives raise or lower the signal;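 note: cell-surface uPAR protein level quantified by ELISA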
# [11] = read-out: Epidermal growth factor receptor (EGFR), EGFR (gene 1956); assay: BSK_hDFCGF_EGFR: BioMAP Diversity Plus: hDFCGF Assay for Epidermal growth factor receptor (EGFR) Biomarker Activity (AID 2283057); settings: primary human foreskin fibroblasts; actives raise or lower the signal
# Method in brief: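 Primary human foreskin fibroblasts were exposed to compound for 24 h, after which cell-surface EGFR was quantified by ELISA. Activity was fitted bidirectionally against the DMSO negative control as baseline.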
# [12] = read-out: Vascular cell adhesion molecule 1 (VCAM1), VCAM1 (gene 7412); assay: BSK_hDFCGF_VCAM1: BioMAP Diversity Plus: hDFCGF Assay for Vascular cell adhesion molecule 1 (VCAM1) Biomarker Activity (AID 2283065); settings: primary human foreskin fibroblasts; actives raise or lower the signal;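 for AC50: VCAM-1 protein level quantified by ELISA after 24 h chemical exposure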
# Method in brief: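 ELISA read-out of VCAM-1 on human skin fibroblasts, 24 h post-dose; gain or loss of signal fitted bidirectionally against DMSO baseline.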
# [13] = read-out: Intercellular Adhesion Molecule 1 (ICAM1), ICAM1 (gene 3383); assay: BSK_KF3CT_ICAM1: BioMAP Diversity Plus: KF3CT Assay for Intercellular Adhesion Molecule 1 (ICAM1) Biomarker Activity (AID 2283067); settings: primary human keratinocytes with fibroblasts; actives raise or lower the signal
# Method in brief: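 ELISA readout of ICAM-1; KF3CT human skin co-culture (keratinocytes + foreskin fibroblasts), 24 h post-dose; gain/loss fit vs DMSO baseline.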
# [14] = read-out: Interleukin-8 (IL8), CXCL8 (gene 3576); assay: BSK_LPS_IL8: BioMAP Diversity Plus: LPS Assay for Interleukin-8 (IL8) Biomarker Activity (AID 2283078); settings: primary human HUVEC with PBMC; actives raise or lower the signal
# Method in brief: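 HUVEC + PBMC co-culture, LPS-activated; test chemicals dosed, IL-8 read by ELISA at 24 h. Bidirectional curve fit vs DMSO baseline (gain or loss of signal).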
# [15] = read-out: Interleukin-1 alpha (IL1a), IL1A (gene 3552); assay: BSK_LPS_IL1a: BioMAP Diversity Plus: LPS Assay for Interleukin-1 alpha (IL1a) Biomarker Activity (AID 2283080); settings: primary human HUVEC with PBMC; actives raise or lower the signal
# Method in brief: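 HUVEC/PBMC co-culture, LPS system; 24 h after dosing; IL-1a by ELISA; gain or loss of signal fitted bidirectionally vs DMSO baseline.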
# [16] = BSK_LPS_PGE2: BioMAP Diversity Plus: LPS Assay for Prostaglandin E2 (PGE2) Biomarker Activity (AID 2283082); settings: primary human HUVEC with PBMC; actives raise or lower the signal;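 for AC50: secreted prostaglandin E2 measured by ELISA in LPS-stimulated co-culture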
# Method in brief: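 HUVEC plus PBMC co-culture stimulated with LPS; secreted PGE2 quantified by ELISA 24 h after chemical dosing. Activity fitted bidirectionally against DMSO as negative control and baseline; parallel SRB total-protein staining served as cytotoxicity check.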
# [17] = read-out: Macrophage colony-stimulating factor (MCSF), CSF1 (gene 1435); assay: BSK_LPS_MCSF: BioMAP Diversity Plus: LPS Assay for Macrophage colony-stimulating factor (MCSF) Biomarker Activity (AID 2283083); settings: primary human HUVEC with PBMC; actives raise or lower the signal
# Method in brief: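 HUVEC + PBMC co-culture (human primary), 24 h post-dose; M-CSF by ELISA; gain/loss of signal fitted bidirectionally vs DMSO baseline.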
# [18] = read-out: Tissue Factor, F3 (gene 2152); assay: BSK_LPS_TissueFactor: BioMAP Diversity Plus: LPS Assay for Tissue Factor Biomarker Activity (AID 2283084); settings: primary human HUVEC with PBMC; actives raise or lower the signal
# Method in brief: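 HUVEC/PBMC co-culture, LPS-activated; CD142 ELISA read 24 h post-dose; bidirectional curve fit vs DMSO negative control.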
# CD69, CD69 (gene 969) = assay: BSK_SAg_CD69: BioMAP Diversity Plus: SAg Assay for CD69 Biomarker Activity (AID 2283089); settings: primary human HUVEC with PBMC; actives raise or lower the signal;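 for AC50: cell surface CD69 protein quantified by ELISA with fluorescence detection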
# Method in brief: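 Values derive from bidirectional fitting relative to DMSO vehicle. Cells: umbilical vein endothelium plus peripheral blood mononuclear cells, treated 24 h before fluorescent ELISA for CD69.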
# [19] = target: Hepatocyte nuclear factor 6 (Homo sapiens) (UniProt Q9UBC0); assay: ATG_HNF6_CIS: Attagene CIS-FACTORIAL HepG2 Assay for human Hepatocyte Nuclear Factor 6 (HNF6) (AID 2282952); settings: HepG2 Attagene cis-factorial HNF6 reporter transcription; actives raise or lower the signal
# Hepatocyte nuclear factor 6 (Homo sapiens), sequence (Q9UBC0 whole entry, looked up): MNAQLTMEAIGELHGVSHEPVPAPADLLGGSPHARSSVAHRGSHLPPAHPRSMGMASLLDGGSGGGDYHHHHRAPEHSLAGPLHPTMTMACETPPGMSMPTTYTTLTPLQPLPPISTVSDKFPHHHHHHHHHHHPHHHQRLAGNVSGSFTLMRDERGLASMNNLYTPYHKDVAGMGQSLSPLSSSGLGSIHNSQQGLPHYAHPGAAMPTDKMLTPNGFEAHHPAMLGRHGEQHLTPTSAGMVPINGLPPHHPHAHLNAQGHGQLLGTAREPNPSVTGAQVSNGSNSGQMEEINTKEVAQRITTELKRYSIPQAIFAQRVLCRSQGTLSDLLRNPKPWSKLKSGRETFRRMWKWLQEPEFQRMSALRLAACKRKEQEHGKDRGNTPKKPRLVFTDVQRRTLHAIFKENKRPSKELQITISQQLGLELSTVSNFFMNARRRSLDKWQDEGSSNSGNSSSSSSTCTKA
# Method in brief: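 Transiently transfected HepG2 cells expressing cis-regulated reporter transcription units were exposed to chemical for 24 h in a 24-well format. Reporter transcript abundance was determined by fluorescence capillary electrophoresis.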
smiles,measurement,setting,value
Sc1nc2ccccc2s1,outcome,[1],inactive
same,outcome,[2],inactive
same,outcome,[3],inactive
same,outcome,[4],inactive
same,outcome,[5],inactive
same,outcome,[6],inactive
same,outcome,[7],inactive
same,outcome,[8],inactive
same,outcome,[9],inactive
same,outcome,[10],inactive
same,outcome,[11],inactive
same,outcome,[12],inactive
same,outcome,[13],inactive
same,outcome,[14],inactive
same,outcome,[15],inactive
same,outcome,[16],inactive
same,outcome,[17],inactive
same,AC50,[18],4.28 µM (active)
same,outcome,"CD69, CD69 (gene 969)",inactive
CNC(=C[N+](=O)[O-])NCCSCc1csc(CN(C)C)n1,outcome,[1],inactive
same,outcome,[19],inactive
Oc1cccc2ccccc12,outcome,[1],inactive
same,outcome,[2],inactive
same,outcome,[19],inactive
same,outcome,[3],inactive
same,outcome,[4],inactive
same,outcome,[5],inactive
same,outcome,[6],inactive
same,outcome,[7],inactive
same,outcome,[8],inactive
same,outcome,[9],inactive
same,outcome,[10],inactive
same,outcome,[11],inactive
same,outcome,[12],inactive
same,outcome,[13],inactive
same,outcome,[14],inactive
same,outcome,[15],inactive
same,outcome,[16],inactive
same,outcome,[17],inactive
same,AC50,[18],6.27 µM (active)
same,outcome,"CD69, CD69 (gene 969)",inactive
O=[N+]([O-])c1cc(S(=O)(=O)Nc2ccccc2)ccc1Nc1ccccc1,AC50,[3],33.5 µM (active)
same,outcome,[3],inactive
same,AC50,[4],31 µM (active) and 32 µM (active)
same,AC50,[5],32.4 µM (active) and 31.9 µM (active)
same,AC50,[6],34.9 µM (active)
same,outcome,[6],inactive
same,AC50,[7],20 µM (active) and 10.3 µM (active)
same,outcome,[8],inactive
same,outcome,[9],inactive
same,outcome,[10],inactive
same,AC50,[11],30.4 µM (active) and 31.3 µM (active)
same,AC50,[12],32.4 µM (active) and 27 µM (active)
same,AC50,[13],32.8 µM (active) and 32.4 µM (active)
same,AC50,[14],22.7 µM (active) and 20 µM (active)
same,outcome,[15],inactive
same,AC50,[16],28.9 µM (active)
same,outcome,[16],inactive
same,AC50,[17],9.74 µM (active)
same,outcome,[17],inactive
same,AC50,[18],2.78 µM (active)
same,outcome,[18],inactive
same,AC50,"CD69, CD69 (gene 969)",22 µM (active) and 18 µM (active)
CC/C=C\CCO,outcome,[1],inactive
same,outcome,[2],inactive
Cc1c(C(N)=O)cc([N+](=O)[O-])cc1[N+](=O)[O-],outcome,[3],inactive
same,AC50,[4],27.8 µM (active)
same,outcome,[4],inactive
same,AC50,[5],32.6 µM (active)
same,outcome,[5],inactive
same,outcome,[6],inactive
same,outcome,[7],inactive
same,outcome,[8],inactive
same,outcome,[9],inactive
same,outcome,[10],inactive
same,outcome,[11],inactive
same,outcome,[12],inactive
same,outcome,[13],inactive
same,outcome,[14],inactive
same,outcome,[15],inactive
same,outcome,[16],inactive
same,outcome,[17],inactive
same,outcome,[18],inactive
same,outcome,"CD69, CD69 (gene 969)",inactive
OC(C(F)(F)F)(C(F)(F)F)C(O)(C(F)(F)F)C(F)(F)F,AC50,[3],12.7 µM (active) and 15.4 µM (active)
same,AC50,[4],48.2 µM (active) and 45.4 µM (active)
same,AC50,[5],42.6 µM (active) and 43.6 µM (active)
same,AC50,[6],28.8 µM (active) and 32.2 µM (active)
same,AC50,[7],41.2 µM (active)
same,outcome,[7],inactive
same,AC50,[8],39.8 µM (active) and 30 µM (active)
same,outcome,[9],inactive
same,AC50,[10],19.3 µM (active) and 22.6 µM (active)
same,AC50,[11],5.95 µM (active)
same,outcome,[11],inactive
same,AC50,[12],13.2 µM (active) and 12.3 µM (active)
same,AC50,[13],48.3 µM (active)
same,outcome,[13],inactive
same,outcome,[14],inactive
same,outcome,[15],inactive
same,AC50,[16],7.65 µM (active) and 6.88 µM (active)
same,AC50,[17],22 µM (active) and 21.7 µM (active)
same,AC50,[18],30 µM (active)
same,AC50,"CD69, CD69 (gene 969)",18.5 µM (active) and 17.7 µM (active)
OCCOCCOCCOCCOCCO,outcome,[19],inactive
COc1ccccc1Oc1c(NS(=O)(=O)c2ccc(C(C)(C)C)cc2)nc(-c2ncccn2)nc1OCCO,outcome,[3],inactive
same,outcome,[4],inactive
same,outcome,[5],inactive
same,outcome,[6],inactive
same,outcome,[7],inactive
same,outcome,[8],inactive
same,AC50,[9],3.97 µM (active)
same,outcome,[9],inactive
same,outcome,[10],inactive
same,outcome,[11],inactive
same,outcome,[12],inactive
same,outcome,[13],inactive
same,AC50,[14],20 µM (active) and 9.01 µM (active)
same,AC50,[15],10.4 µM (active)
same,outcome,[15],inactive
same,outcome,[16],inactive
same,outcome,[17],inactive
same,outcome,[18],inactive
same,outcome,"CD69, CD69 (gene 969)",inactive
CC(=O)Nc1c(I)c(NC(C)=O)c(I)c(C(=O)O)c1I,outcome,[19],inactive
CCc1cc(C(N)=S)ccn1,outcome,[1],inactive
same,outcome,[19],inactive
CC1=CCCC(C)(C)C12CCC(C)O2 (stereo not given),outcome,[1],inactive
same,outcome,[2],inactive
same,outcome,[19],inactive
